The supplement of paper PMC12282887
± gives the standard deviation of the averaged measurements.

What was measured:
Assay in all cases: promoter activity interaction Z-score (Lux/OD deviation from empty-vector control); higher = stronger promoter induction by the compound
[1] = system: E. coli BW25113 acrABp lux reporter
Outline: (§1)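 Wild-type E. coli BW25113 and three single-gene deletion strains, each carrying a low-copy luxCDABE promoter reporter, were grown at 37°C in 40 µl LB Lennox per well of a 384-well plate. Every compound was applied at four 1:2 dilutions in biological duplicates, and OD600 and luminescence were read every 30 min for 12 h. Integration covered 0–8 h for wild type and 1–9 h for deletion strains, and wells under 10% of the median growth value were removed. Scores are Z-transformed residuals of growth-normalised luminescence fitted against a control.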

[2] = system: E. coli BW25113 marRABp lux reporter
Outline: as §1

[3] = system: E. coli BW25113 micFp lux reporter
Outline: as §1

[4] = system: E. coli BW25113 ompFp lux reporter
Outline: as §1

[5] = system: E. coli BW25113 robp lux reporter
Outline: as §1

[6] = system: E. coli BW25113 soxSp lux reporter
Outline: as §1

[7] = system: E. coli BW25113 tolCp lux reporter
Outline: as §1

[8] = 0.25 µg/ml, genetic background: wild type
[9] = 0.25 µg/ml, genetic background: ΔmarA
[10] = 0.25 µg/ml, genetic background: Δrob
[11] = 0.25 µg/ml, genetic background: ΔsoxS
[12] = 0.5 µg/ml, genetic background: wild type
[13] = 0.5 µg/ml, genetic background: ΔmarA
[14] = 0.5 µg/ml, genetic background: Δrob
[15] = 0.5 µg/ml, genetic background: ΔsoxS
[16] = 1 µg/ml, genetic background: wild type
[17] = 1 µg/ml, genetic background: ΔmarA
[18] = 1 µg/ml, genetic background: Δrob
[19] = 1 µg/ml, genetic background: ΔsoxS
[20] = 2 µg/ml, genetic background: wild type
[21] = 2 µg/ml, genetic background: ΔmarA
[22] = 2 µg/ml, genetic background: Δrob
[23] = 2 µg/ml, genetic background: ΔsoxS

`C/C(=C\C(=O)OCCCCCCCCC(=O)O)C[C@@H]1OC[C@H](C[C@@H]2O[C@H]2[C@@H](C)[C@H](C)O)[C@@H](O)[C@H]1O` [Pseudomonic acid] was tested, and the “promoter activity interaction Z-score” value [1, 8] was -0.112 ± 0.0017, the “promoter activity interaction Z-score” value [1, 9] was 0.206 ± 0.33 and the “promoter activity interaction Z-score” value [1, 10] was 0.0305 ± 0.27. The “promoter activity interaction Z-score” value [1, 11] was -0.332 ± 0.5, the “promoter activity interaction Z-score” value [1, 12] was -0.272 ± 0.0069 and the “promoter activity interaction Z-score” value [1, 13] was 0.456 ± 0.14. For the same molecule, the “promoter activity interaction Z-score” value [1, 14] was -0.0699 ± 0.0047, the “promoter activity interaction Z-score” value [1, 15] was -0.0985 ± 0.042 and the “promoter activity interaction Z-score” value [1, 16] was -0.204 ± 0.26. For the same molecule, the “promoter activity interaction Z-score” value [1, 17] was 0.378 ± 0.38, the “promoter activity interaction Z-score” value [1, 18] was -0.109 ± 0.35 and the “promoter activity interaction Z-score” value [1, 19] was 0.483 ± 0.38. For the same molecule, the “promoter activity interaction Z-score” value [1, 20] was -0.0697 ± 0.066, the “promoter activity interaction Z-score” value [1, 21] was -0.0876 ± 0.43 and the “promoter activity interaction Z-score” value [1, 22] was 0.431 ± 0.61. The “promoter activity interaction Z-score” value [1, 23] was -0.262 ± 0.13, the “promoter activity interaction Z-score” value [2, 8] was 0.11 ± 0.42 and the “promoter activity interaction Z-score” value [2, 9] was -0.235 ± 0.012. For the same molecule, the “promoter activity interaction Z-score” value [2, 10] was -0.0762 ± 0.015, the “promoter activity interaction Z-score” value [2, 11] was 0.0844 ± 0.02 and the “promoter activity interaction Z-score” value [2, 12] was -0.132 ± 0.23. For the same molecule, the “promoter activity interaction Z-score” value [2, 13] was 0.0957 ± 0.22, the “promoter activity interaction Z-score” value [2, 14] was -0.00927 ± 0.019 and the “promoter activity interaction Z-score” value [2, 15] was -0.0242 ± 0.093. For the same molecule, the “promoter activity interaction Z-score” value [2, 16] was -0.169 ± 0.093, the “promoter activity interaction Z-score” value [2, 17] was -0.155 ± 0.7 and the “promoter activity interaction Z-score” value [2, 18] was -0.106 ± 0.21. The “promoter activity interaction Z-score” value [2, 19] was -0.0673 ± 0.12, the “promoter activity interaction Z-score” value [2, 20] was 0.422 ± 0.28 and the “promoter activity interaction Z-score” value [2, 21] was 0.511 ± 0.47. For the same molecule, the “promoter activity interaction Z-score” value [2, 22] was 0.235 ± 0.31, the “promoter activity interaction Z-score” value [2, 23] was 0.341 ± 0.086 and the “promoter activity interaction Z-score” value [3, 8] was -0.00251 ± 0.014. For the same molecule, the “promoter activity interaction Z-score” value [3, 9] was -0.0765 ± 0.049, the “promoter activity interaction Z-score” value [3, 10] was 0.0594 ± 0.055 and the “promoter activity interaction Z-score” value [3, 11] was -0.253 ± 0.16. The “promoter activity interaction Z-score” value [3, 12] was -0.108 ± 0.12, the “promoter activity interaction Z-score” value [3, 13] was 0.0535 ± 0.005 and the “promoter activity interaction Z-score” value [3, 14] was -0.0538 ± 0.014. The “promoter activity interaction Z-score” value [3, 15] was 0.11 ± 0.00091, the “promoter activity interaction Z-score” value [3, 16] was -0.064 ± 0.06 and the “promoter activity interaction Z-score” value [3, 17] was -0.0233 ± 0.076. For the same molecule, the “promoter activity interaction Z-score” value [3, 18] was -0.144 ± 0.018, the “promoter activity interaction Z-score” value [3, 19] was 0.271 ± 0.095 and the “promoter activity interaction Z-score” value [3, 20] was -0.0515 ± 0.13. The “promoter activity interaction Z-score” value [3, 21] was -0.351 ± 0.054, the “promoter activity interaction Z-score” value [3, 22] was -0.275 ± 0.0059 and the “promoter activity interaction Z-score” value [3, 23] was -0.431 ± 0.085. For the same molecule, the “promoter activity interaction Z-score” value [4, 8] was 0.431 ± 0.041, the “promoter activity interaction Z-score” value [4, 9] was 0.122 ± 0.59 and the “promoter activity interaction Z-score” value [4, 10] was 0.647 ± 0.08. The “promoter activity interaction Z-score” value [4, 11] was 0.0332 ± 0.47, the “promoter activity interaction Z-score” value [4, 12] was 0.435 ± 0.061 and the “promoter activity interaction Z-score” value [4, 13] was 0.376 ± 0.74. The “promoter activity interaction Z-score” value [4, 14] was 0.561 ± 0.78, the “promoter activity interaction Z-score” value [4, 15] was 0.388 ± 0.58 and the “promoter activity interaction Z-score” value [4, 16] was 0.248 ± 0.034. For the same molecule, the “promoter activity interaction Z-score” value [4, 17] was 0.569 ± 0.62, the “promoter activity interaction Z-score” value [4, 18] was -0.0747 ± 0.3 and the “promoter activity interaction Z-score” value [4, 19] was 0.938 ± 0.33. The “promoter activity interaction Z-score” value [4, 20] was 1.46 ± 0.058, the “promoter activity interaction Z-score” value [4, 21] was 1.34 ± 1.3 and the “promoter activity interaction Z-score” value [4, 22] was 1.51 ± 0.36. The “promoter activity interaction Z-score” value [4, 23] was 1.34 ± 0.34, the “promoter activity interaction Z-score” value [5, 8] was 0.653 ± 0.041 and the “promoter activity interaction Z-score” value [5, 9] was 0.421 ± 0.4. For the same molecule, the “promoter activity interaction Z-score” value [5, 10] was 0.357 ± 0.37, the “promoter activity interaction Z-score” value [5, 11] was 0.316 ± 0.48 and the “promoter activity interaction Z-score” value [5, 12] was 0.392 ± 0.59. For the same molecule, the “promoter activity interaction Z-score” value [5, 13] was 0.85 ± 0.05, the “promoter activity interaction Z-score” value [5, 14] was 0.39 ± 0.34 and the “promoter activity interaction Z-score” value [5, 15] was 0.257 ± 0.2. For the same molecule, the “promoter activity interaction Z-score” value [5, 16] was 0.263 ± 0.2, the “promoter activity interaction Z-score” value [5, 17] was 0.154 ± 0.026 and the “promoter activity interaction Z-score” value [5, 18] was 0.375 ± 0.08. For the same molecule, the “promoter activity interaction Z-score” value [5, 19] was 0.843 ± 0.45, the “promoter activity interaction Z-score” value [5, 20] was -0.842 ± 0.42 and the “promoter activity interaction Z-score” value [5, 21] was -1.15 ± 0.4. The “promoter activity interaction Z-score” value [5, 22] was -1.28 ± 0.23, the “promoter activity interaction Z-score” value [5, 23] was -1.41 ± 0.72 and the “promoter activity interaction Z-score” value [6, 8] was -0.0625 ± 0.032. The “promoter activity interaction Z-score” value [6, 9] was -0.0981 ± 0.09, the “promoter activity interaction Z-score” value [6, 10] was 0.0456 ± 0.03 and the “promoter activity interaction Z-score” value [6, 11] was -0.226 ± 0.46. For the same molecule, the “promoter activity interaction Z-score” value [6, 12] was -0.257 ± 0.034, the “promoter activity interaction Z-score” value [6, 13] was -0.0627 ± 0.0052 and the “promoter activity interaction Z-score” value [6, 14] was -0.182 ± 0.0097. The “promoter activity interaction Z-score” value [6, 15] was -0.102 ± 0.24, the “promoter activity interaction Z-score” value [6, 16] was -0.14 ± 0.14 and the “promoter activity interaction Z-score” value [6, 17] was -0.143 ± 0.15. The “promoter activity interaction Z-score” value [6, 18] was -0.259 ± 0.033, the “promoter activity interaction Z-score” value [6, 19] was 0.137 ± 0.11 and the “promoter activity interaction Z-score” value [6, 20] was 0.249 ± 0.064. For the same molecule, the “promoter activity interaction Z-score” value [6, 21] was 0.277 ± 0.25, the “promoter activity interaction Z-score” value [6, 22] was 0.0902 ± 0.012 and the “promoter activity interaction Z-score” value [6, 23] was 0.748 ± 0.0089. The “promoter activity interaction Z-score” value [7, 8] was -0.891 ± 0.62, the “promoter activity interaction Z-score” value [7, 9] was -0.0344 ± 0.2 and the “promoter activity interaction Z-score” value [7, 10] was -0.281 ± 0.4. The “promoter activity interaction Z-score” value [7, 11] was -1.37 ± 0.18, the “promoter activity interaction Z-score” value [7, 12] was -0.126 ± 0.82 and the “promoter activity interaction Z-score” value [7, 13] was 0.395 ± 0.35. The “promoter activity interaction Z-score” value [7, 14] was -0.919 ± 0.45, the “promoter activity interaction Z-score” value [7, 15] was -0.306 ± 0.13 and the “promoter activity interaction Z-score” value [7, 16] was -0.0576 ± 0.9. The “promoter activity interaction Z-score” value [7, 17] was 0.349 ± 1.1, the “promoter activity interaction Z-score” value [7, 18] was -0.441 ± 0.81 and the “promoter activity interaction Z-score” value [7, 19] was 0.0561 ± 0.82. For the same molecule, the “promoter activity interaction Z-score” value [7, 20] was 0.277 ± 0.14, the “promoter activity interaction Z-score” value [7, 21] was -0.606 ± 0.55 and the “promoter activity interaction Z-score” value [7, 22] was 0.432 ± 0.075. The “promoter activity interaction Z-score” value [7, 23] was -1.08 ± 0.07.
